Measurements published in PubChem BioAssay AID1851 (National Center for Advancing Translational Sciences (NCATS), 2009).
“And” between values parts separate entries of the source, which are not always exact repeats. Equal entries are not always repeated. Hit rate of the full screen: of about 16,000 compounds, about 5,700 (36%) were called active. About 24% were inconclusive and are not listed. Calls come from the whole dose curve; as a rule, active = well fitted curve in the direction sought with a large enough effect; inconclusive = small, poorly fitted or top-dose-only effect, or effect the other way; inactive = no such curve, though single readings can be large or run the other way. The list shows a part of the results.

biological target: Cytochrome P450 1A2 (Homo sapiens) (UniProt P05177); test: Cytochrome panel assay with activity outcomes; conditions: recombinant CYP, pro-luciferin dealkylation, luminescence, p450-cyp1a2; series mostly up to 57.1 µM; activity, negative = inhibition: at the top concentration
Sequence (P05177 whole entry, looked up): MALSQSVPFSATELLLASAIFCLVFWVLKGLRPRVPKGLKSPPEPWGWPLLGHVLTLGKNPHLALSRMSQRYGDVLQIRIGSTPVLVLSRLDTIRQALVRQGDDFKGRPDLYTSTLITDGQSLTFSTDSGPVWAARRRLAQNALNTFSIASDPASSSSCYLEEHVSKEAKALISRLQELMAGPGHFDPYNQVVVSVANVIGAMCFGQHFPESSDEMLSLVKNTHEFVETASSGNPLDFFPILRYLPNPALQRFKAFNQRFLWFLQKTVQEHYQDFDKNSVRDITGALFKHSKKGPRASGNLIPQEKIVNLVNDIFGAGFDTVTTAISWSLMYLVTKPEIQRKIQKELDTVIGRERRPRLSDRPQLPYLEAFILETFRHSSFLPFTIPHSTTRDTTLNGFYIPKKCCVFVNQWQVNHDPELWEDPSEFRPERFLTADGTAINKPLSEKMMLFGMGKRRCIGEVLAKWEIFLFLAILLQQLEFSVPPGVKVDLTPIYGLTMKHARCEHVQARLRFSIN
Method: The P450 gene superfamily is involved in the metabolism and clearance of xenobiotics. This assay used various human CYP P450 isozymes to measure the dealkylation of various pro-luciferin substrates to luciferin. The luciferin is then measured by luminescence after the addition of a luciferase detection reagent. Pro-luciferin substrate concentration in the assay was equal to its KM for its CYP P450 isozyme. Inhibitors and some substrates limit the production of luciferin, and decrease measured luminescence.
NCGC Assay Protocol Summary:
1, Reagent, 2 uL, Isozyme and Pro-Luciferin
2, Library compounds, 23 nl, 40 uM to 0.24 nM dilution series
3, Controls, 23 nl, Isozyme specific inhibitor
4, Reagent, 2 uL, NADPH regeneration solution
5, Incubation time, 60 min, Isozyme specific temperature
6, Reagent, 4ul, Detection reagent
7, Incubation time, 20 min, Isozyme specific temperature
8, Detection, 1 sec, ViewLux luminescent read
The luciferase-based P450-GloTM Screening Systems were obtained from Promega (Madison, WI) for CYP 1A2 (V9770), CYP 2C9 (V9790), CYP2 C19 (V9880), CYP 2D6 (V9890), and CYP 3A4 Luciferin-PPXE (V9910) and were adapted for 1,536-well microplates and an automated protocol. The control compounds furafylline for 1A2 (F124), sulfaphenazole for CYP 2C9 (S0758), ketoconazole for CYP 2C19 (K1003), quinidine for 2D6 (Q3625), and ketoconazole for 3A4 (K1003) were purchased from Sigma Aldrich (St. Louis, MO). Recombinant P450 enzymes were obtained from baculovirus constructs expressed in insect cells (BD/Gentest).
Medium-binding white solid Kalypsys plates used. Mixtures kept on ice. 1A2: 10 nM 1A2, 100 uM Luc-ME, 100 mM KPO4; 2C9: 10 nM 2C9, 100 uM Luc-H, 25 mM KPO4; 2C19: 5 nM 2C19, 10 uM Luc-H EGE, 50 mM KPO4; 2D6: 5 nM 2D6, 30 uM Luc-ME EGE, 100 mM KPO4; 3A4: 10 nM, 25 uM Luc-PPXE. All amounts are reflected in their final concentration, working concentration is 2x.
NADPH regeneration solution: 1.3 mM NADP+, 3.3 mM glucose-6-phosphate, 3.3 mM MgCl2, 0.4 U/mL glucose-6-phosphate dehydrogenase for all isozymes, 200 mM KPO4 for 3A4. Mixture prepared at RT but kept on ice during automated run.
RT incubation in auxilliary plate hotel for 1A2, 2D6, and 3A4; 37C for 2C9 and 2C19.
Keywords: P450, CYP1A2, CYP2C19, CYP2C9, CYP2D6, CYP3A4, Luciferase, MLSMR, MLSCN, NIH Roadmap, qHTS, NCGC
% is set by controls: 0 for no effect and ±100 for the full control effect.

SMILES	activity, negative = inhibition	AC50
NS(=O)(=O)c1cc(C(=O)O)c(O)c2ccccc12	-19.2% [at 11.4 µM] (inactive)	
CC(C)(C[C@@]1(C)NC(=O)NC1=O)OCc1ccccc1	-12.1% [at 2.29 µM] (inactive)	
O=C(c1cnccn1)N1CCC[C@@]2(CCN(Cc3ccncc3)C2)C1		15.8 µM (active)
COCCn1c(=O)c(CCc2ccccc2)nc2cnc(N(C)C)nc21		1.26 µM (active)
CN1CCN(c2ncncc2-c2ccc(N(C)C)cc2)CC1		12.6 µM (active)
CCOc1ccc2ccccc2c1C(=O)N[C@@H]1C(=O)N2[C@@H]1SC(C)(C)[C@@H]2C(=O)O	-7.02% [at 25.6 µM] (inactive)	
Cc1ccc(-c2nnc(-c3ccc(NC(=O)c4cccs4)cc3)o2)cc1	-23.1% (inactive)	
CCN1CCN(C(=O)N[C@H](C(=O)N[C@@H]2C(=O)N3[C@@H]2SC(C)(C)[C@@H]3C(=O)O)c2ccccc2)C(=O)C1=O	-2.8% [at 25.6 µM] (inactive)	
O=C(O)C[C@H]1OCC=C2C[N@@+]3([O-])CC[C@]45c6ccccc6N[C@@H]4[C@@H]1[C@H]2C[C@H]53	-14.3% [at 2.29 µM] (inactive)	
Cc1nn(C)c(Cl)c1NC(=O)OCc1ccc(F)cc1		14.1 µM (active)
COCCNc1cc(-c2ccccc2C)ncn1		15.8 µM (active)
COc1cccc(Cn2c(=O)cnc3cncnc32)c1		15.8 µM (active)
CCCS(=O)(=O)N1CCCC(C(=O)NCC2CCCO2)C1 (stereo unspecified)	-17.1% (inactive)	
CC(=O)Nc1ccc([N+](=O)[O-])cn1		17.8 µM (active)
O=C1OCCC1Sc1nnnn1-c1ccccc1 (stereo unspecified)	-19.1% (inactive)	
CC(=O)N1CC(=O)N(OCc2ccccc2)C1c1ccc(Cl)cc1Cl (stereo unspecified)	2.24% (inactive)	
O=C(c1cnccn1)N1CCC[C@@]2(CCN(Cc3nccs3)C2)C1		inactive
COc1ccccc1NC(=S)NCCc1ccccc1		12.6 µM (active)
c1ccc2c(c1)nnn2CN1CCOCC1	-8.08% [at 11.4 µM] (inactive)	
NCCNCC1CCNCC1	-3.59% [at 2.29 µM] (inactive)	
CC(=O)Nc1ccc2c(c1)OCCOCCOc1cc(NC(C)=O)ccc1OCCOCCOCCO2	-0.0222% (inactive)	
FC(F)(F)c1cc(CN2CCC3(CCNCC3)CC2)cc(C(F)(F)F)c1	-9.83% (inactive)	
COc1ccc(NC(=O)N2CCCC3(CCN(S(C)(=O)=O)CC3)C2)cc1	-8.77% (inactive)	

SMILES	activity, negative = inhibition	AC50
COc1ccc(C(=O)OC(C)CN2CCN(C)CC2)cc1OC (stereo unspecified)	-9.56% (inactive)	
Cc1ccc(/C=N/n2c(COc3ccccc3)n[nH]c2=S)s1		0.501 µM (active)
Cc1ccc(NC(=O)c2ccc(CSc3nnc(-c4ccncc4)n3C)cc2)cc1	7.07% (inactive)	
COc1ccc(C2C(C(=O)N3CCN(C)CC3)c3ccccc3C(=O)N2C2CCCCC2)cc1 (stereo unspecified)	-4.37% (inactive)	
O=C(COc1cccc2ccccc12)NNC(=O)c1cccs1		8.91 µM (active)
CN(C)c1ccc(-c2nc(NC3CCNCC3)c3ccccc3n2)cc1		15.8 µM (active)
O=C(c1cccc(F)c1)N1CCC2(CCN(Cc3cc(C(F)(F)F)cc(C(F)(F)F)c3)CC2)CC1	-5.54% (inactive)	
COc1cccc(Cn2c(=O)c(-c3cccs3)nc3cnc(OC)nc32)c1		3.16 µM (active)
Cn1c(=O)c2c(nc(N/N=C\c3ccccc3C(=O)O)n2C)n(C)c1=O	5.78% [at 11.4 µM] (inactive)	
CC(C)(C)N1C(=O)[C@@H]2[C@H]3C(=CC[C@H]2C1=O)C(=O)[C@H]1O[C@H]1[C@H]3O	-0.944% [at 11.4 µM] (inactive)	
CCCC[C@@H]1C[C@H]1C(NC(=O)c1ccco1)c1ccc(-c2ccccc2)cc1 (stereo partly specified)		5.01 µM (active)
CC1=NN(c2ccccc2)C(=O)C1C(=O)c1ccc(Cl)cc1 (stereo unspecified)	1.73% (inactive)	
CCN1C(=O)[C@H]2[C@H]3[C@H](O)[C@H](O)C/C(=N/NC(=O)OCc4ccccc4)[C@@H]3CC[C@@H]2C1=O	-2.34% [at 11.4 µM] (inactive)	
COc1ccc(OC)c(-c2cc(C(=O)O)c3cc4ccccc4cc3n2)c1	-21.4% [at 2.29 µM] (inactive)	
CN1CCC(N(C)C(=O)CCc2nc3ccccc3c(=O)[nH]2)CC1	-10.8% (inactive)	
Cc1nc2ncnn2c(C)c1CCC(=O)N1CCN(C(=O)c2ccco2)CC1		inactive
O=C(CSCc1c(Cl)cccc1Cl)NCc1cccnc1		5.01 µM (active)
CCOc1ccc(C(=O)Nc2ccccc2N2CCCC2)cc1		2.82 µM (active)
CN1CCN([C@@H](c2ccccc2)c2ccc(Cl)cc2)CC1		inactive
O=C1c2cccc3c(Cl)ccc(c23)C(=O)N1O		3.16 µM (active)
Cc1ccc(S(=O)(=O)/C(C#N)=C/c2c(N3CC(C)OC(C)C3)nc3ccccn3c2=O)cc1 (stereo unspecified)	-4.89% (inactive)	
NS(=O)(=O)c1ccc(NCc2ccccc2OCc2ccccc2F)cc1		14.1 µM (active)
COc1cc(C2C(C(=O)c3ccc(C)o3)=C(O)C(=O)N2CCc2ccccc2)ccc1O (stereo unspecified)	-18.9% (inactive)	

SMILES	activity, negative = inhibition	AC50
Cc1cc(-c2ccc(/C=N/n3cnnc3)o2)c([N+](=O)[O-])cc1C		0.316 µM (active)
Cc1ccccc1S(=O)(=O)c1c(C)cc(-c2ccccc2)[nH]c1=O	-7.42% (inactive)	
CC(C)Oc1ccc2ccccc2c1C=O		1.12 µM (active)
Cc1ccccc1CSc1nnc(-c2cccs2)n1Cc1ccco1		4.47 µM (active)
O=c1cnc2cnc(Nc3ccccc3)nc2n1Cc1cccs1		1 µM (active)
O=C(OCCN1CCCCC1)c1c[nH]c2ccccc12		12.6 µM (active) and 15.8 µM (active)
COc1ccccc1Cn1c(=S)[nH]c2cc(C(=O)N3CCN(C)CC3)ccc2c1=O	-25.6% (inactive)	
O=C(COc1cccc2ccccc12)N1c2ccccc2CCc2ccccc21		6.31 µM (active)
CN1CCN(c2ncc3nc(-c4cccc(C#N)c4)c(=O)n(CCC#N)c3n2)CC1	-11.5% (inactive)	
Cc1ccc(N(CCC#N)C(=O)CSc2ccc3c(c2)OCCO3)cc1		2 µM (active)
O=c1[nH]c2cc(Br)cnc2nc1/C=C(\O)c1ccc(F)cc1		0.398 µM (active)
COc1cc2c(c(O)c1OC)C(=O)C(OC)CCC2 (stereo unspecified)		12.6 µM (active)
Nc1nc(-c2ccccc2)c(-c2ccccc2)c(-c2nc(N)nc(-c3ccccc3)c2-c2ccccc2)n1	-4.5% [at 11.4 µM] (inactive)	
CC(=O)NCCNc1ncnc2ccc(-c3ccccc3C)cc12		0.631 µM (active)
c1cc(NNc2cccc(-c3nn[nH]n3)c2)cc(-c2nn[nH]n2)c1	-15.5% [at 2.29 µM] (inactive)	
CC(CCc1ccccc1)NS(=O)(=O)c1ccccc1 (stereo unspecified)		14.1 µM (active)
CCOC(=O)N/N=C(/C)c1ccc([N+](=O)[O-])o1		12.6 µM (active)
CC(Cc1ccccc1)N/C=C1\CC(=O)NC1=O (stereo unspecified)	-19.7% (inactive)	
COCC(=O)N(C)c1nnc(-c2ccc([N+](=O)[O-])cc2)s1		3.16 µM (active)
CN(Cc1cnc2nc(N)nc(N)c2n1)c1ccc(C(=O)N[C@H](CCC(=O)O)C(=O)O)cc1	-7.75% [at 25.6 µM] (inactive)	
O=c1[nH]c(=O)c2nc3ccccc3nc2[nH]1		12.6 µM (active)
Oc1c(Br)cc(Br)cc1CN(Cc1cc(Br)cc(Br)c1O)C1CCCCC1		3.16 µM (active)
CCC(=O)OCN1C(=O)C=CC1=O		3.16 µM (active)

SMILES	activity, negative = inhibition	AC50
CC[C@]1(O)C[C@@H]2CN(CCc3c([nH]c4ccccc34)[C@](C(=O)OC)(c3cc4c(cc3OC)N(C=O)[C@H]3[C@@](O)(C(=O)OC)[C@H](C(=O)OC)[C@@]5(CC)C=CCN6CC[C@]43[C@H]65)C2)C1	-4.94% (inactive)	
NC(=O)c1ccc(C2SCC(=O)N2Cc2ccccc2)cc1 (stereo unspecified)	-13.7% (inactive)	
NS(=O)(=O)Cc1noc2ccccc12	-5.73% (inactive)	
O=C(O)CNc1ccc(C(=O)O)cc1	-15.1% [at 11.4 µM] (inactive)	
COC(=O)CSC1=C(C#N)C(c2cccc(F)c2)CC(=O)N1 (stereo unspecified)	-15.9% (inactive)	
O=C(O)CCCCCn1c(SCC(=O)N2CCCC2)nc2ccsc2c1=O	15.6% (inactive)	
CCCSC1=C(C#N)C(c2cccnc2)C(C(=O)OCC)=C(c2ccccc2)N1 (stereo unspecified)	-21.2% (inactive)	
O=c1c2ccccc2c(-c2ccccc2)nn1-c1ccc(Cl)c(Cl)c1		0.126 µM (active)
CC(C)CN1CCC2(CC1)CCN(C(=O)c1cnccn1)CC2	-7.79% (inactive)	
C=CCSc1nc(NC)c2sccc2n1		1 µM (active)
Cc1ccc(/C=C/C(=O)N2CC(C)CC(C)C2)o1 (stereo unspecified)		8.91 µM (active)
Cn1cccc1C(=O)N1CCC2(CCN(Cc3ccccc3)CC2)CC1	10.3% (inactive)	
COC(=O)C/C=C\[C@@H](C)[C@@H](/C=N\O[C@@H]1O[C@H](COC(C)=O)[C@H](OC(C)=O)[C@H](OC(C)=O)[C@H]1OC(C)=O)OC	8.95% [at 11.4 µM] (inactive)	
CC(=O)N(O)CCCCCNC(=O)CCC(=O)N(O)CCCCCNC(=O)CCC(=O)N(O)CCCCCN	-5.91% [at 25.6 µM] (inactive)	
CCOC(=O)CSc1n[nH]c(NC(=O)c2cccc(C)c2)n1		15.8 µM (active)
CCN1CCN(S(=O)(=O)c2ccc(Cl)c(C(=O)Nc3nnc(CC(C)C)s3)c2)CC1	-22.1% (inactive)	
CCN=C(Nc1ccc(Cl)cc1)c1cccnc1	-22% (inactive)	
O=c1ccn([C@@H]2O[C@@H](COP(=O)(O)OP(=O)(O)O)[C@H](O)[C@@H]2O)c(=O)[nH]1	-0.565% (inactive)	
CN(C)CCC[C@@]1(c2ccc(F)cc2)OCc2cc(C#N)ccc21		inactive
CN(C)CCNc1ccccn1	-5.87% [at 11.4 µM] (inactive)	
N#Cc1cccc(-c2nccc(-n3ccnc3)n2)c1		0.2 µM (active)
CCCCCCN1Cc2ccccc2C1		12.6 µM (active)
